# Screening data: PubChem, several laboratories
# Beta apoptosis: blocks beta cell apoptosis | INS-1E cytokine-induced death, ATP luminescence, 48 h; percent of positive-control rescue, neutral wells zero | protection from apoptosis, % (no concentration beside the values) | hit rate 0.8% among 300,000;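 active means Every replicate reaches about 75%, or at least half do and their mean reaches it too, limit read from the data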;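 further: 0% = cytokine-treated negative control wells and 100% = positive control rescue; higher means more ATP so stronger rescue from cytokine killing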
# Mdm2-MdmX inh: human Mdm2/MdmX binding inhibition; SaOS-2 split-luciferase Mdm2/MdmX complementation, luminescence; AID 485346; inhibition, % at 8 µM; hit rate 3% among 330,000; O15151+Q00987;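 active means inhibition of at least 50% at 8 µM in the primary screen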
# Target sequence (O15151 whole entry, looked up): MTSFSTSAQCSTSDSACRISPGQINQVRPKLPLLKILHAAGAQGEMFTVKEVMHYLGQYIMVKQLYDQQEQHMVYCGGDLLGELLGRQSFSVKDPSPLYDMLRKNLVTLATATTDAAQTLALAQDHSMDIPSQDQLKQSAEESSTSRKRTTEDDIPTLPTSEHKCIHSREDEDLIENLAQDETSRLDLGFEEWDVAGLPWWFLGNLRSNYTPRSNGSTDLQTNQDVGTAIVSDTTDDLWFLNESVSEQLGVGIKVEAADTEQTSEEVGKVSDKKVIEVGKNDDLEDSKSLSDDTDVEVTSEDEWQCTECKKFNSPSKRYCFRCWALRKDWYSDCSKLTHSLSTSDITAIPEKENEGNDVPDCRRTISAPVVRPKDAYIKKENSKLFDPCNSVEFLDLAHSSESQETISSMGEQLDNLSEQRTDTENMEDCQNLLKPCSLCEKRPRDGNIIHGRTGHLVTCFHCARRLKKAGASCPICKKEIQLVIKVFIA
# Target sequence (Q00987 whole entry, looked up): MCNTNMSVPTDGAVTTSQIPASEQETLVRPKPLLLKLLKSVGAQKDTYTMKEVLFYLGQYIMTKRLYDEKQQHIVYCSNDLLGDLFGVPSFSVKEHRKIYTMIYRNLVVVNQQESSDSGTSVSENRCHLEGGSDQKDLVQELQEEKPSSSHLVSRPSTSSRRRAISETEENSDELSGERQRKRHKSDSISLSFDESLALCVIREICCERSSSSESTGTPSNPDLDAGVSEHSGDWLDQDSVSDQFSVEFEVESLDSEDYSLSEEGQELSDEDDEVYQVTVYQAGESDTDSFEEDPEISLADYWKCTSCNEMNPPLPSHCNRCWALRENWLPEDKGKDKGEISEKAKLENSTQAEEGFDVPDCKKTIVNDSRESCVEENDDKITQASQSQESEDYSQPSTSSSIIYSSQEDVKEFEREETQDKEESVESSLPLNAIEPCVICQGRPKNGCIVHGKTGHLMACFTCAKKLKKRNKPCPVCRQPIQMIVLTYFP
# MPTP block: inhibitors of mitochondrial permeability transition pore; hit rate 1.4% among 360,000; isolated mouse mitochondria, Ca2+ swelling absorbance, 30 min; inhibition, % at 10 µM;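 active means inhibition of 50% or more, scaled per plate between neutral and stimulator controls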;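 further: 0% = DMSO wells given calcium and 100% = 1 mM EGTA wells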
# GRIN3A LBD mod: NR3A (human) ligand-binding domain modulation; hit rate 2.5% among 340,000; Tm shift relative to glycine control, % at 25 µM; NR3A LBD differential scanning fluorimetry, Tm shift; 0% = protein alone, 100% = glycine-bound protein;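 active means melting temperature shift of at least 10% of the positive control shift, at one fixed dose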
# CSC inhib: blocks cancer stem cells; cancer stem cell-like cells viability, luminescence; inhibition, % at 7.5 µM; hit rate 1.1% among 300,000; AID 2717; in the data active means inhibition above about 75%; tested in HMLE shEcad cells
# SKKanGAS inh: inhibitors of SKKanGAS S. pyogenes growth in kanamycin (SK-promoter or general growth effect) | BacTiter-Glo, 6 h | inhibition, % at 7.5 µM | hit rate 1.3% among 300,000;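 active means mean replicate score, as percent of positive control median, at least 50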;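 further: strain carries kanamycin resistance gene driven by streptokinase promoter and grows in 40 µg/ml kanamycin; loss of luminescence reflects streptokinase promoter inhibition or plain growth inhibition; 0% = median of DMSO wells and 100% = positive control at its reference dose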
# * hit, by the source's call; / = no result given. An excerpt weighted towards active compounds, which were near 6.9% of everything screened.
SMILES,Beta apoptosis,Mdm2-MdmX inh,MPTP block,GRIN3A LBD mod,CSC inhib,SKKanGAS inh
COC(=O)C1=C(C(=O)OC)[C@@H]2N(C)c3ccccc3[C@@]23C[C@@H](C(=O)OC)N(C(=O)c2cccs2)C3=N1,-7,24,0,0,0,0
O=C(CN1C(=O)NC2(CCCC2)C1=O)N1CCN(S(=O)(=O)c2cccc(F)c2)CC1,-5,11,-2,16*,/,0
Cc1ccc(NC(=O)Cc2cccs2)cc1Cl,-10,2,9,-11,-2,0
COc1ccc(N2CCN(C(=O)c3cc(S(=O)(=O)N4CCCCCC4)ccc3OC)CC2)cc1,/,13,-2,2,/,/
COc1ccccc1-c1noc(CCC(=O)NC2CCCCC2)n1,/,17,1,-1,-4,2
c1cncc(-c2nnc(-c3cccnc3)nn2)c1,108*,33,2,1,10,17
COCCN(C(=O)COC(=O)c1cccnc1SC)c1c(N)n(Cc2ccccc2)c(=O)[nH]c1=O,-6,6,-1,-3,1,-2
CCOC(=O)C1=C(N)Oc2cc(O)ccc2C1c1cccc(Cl)c1 (centres undefined),-3,46,4,13*,82*,38
Cc1ccc(NC(=O)CSc2nnc(NC(=O)c3ccco3)s2)cc1,-1,-3,-1,13*,2,6
CCOc1ccccc1N(C)S(=O)(=O)c1ccc2c(c1)CCN2C(=O)CCC(=O)O,-2,16,0,0,-18,4
O=C(NC1CCCCC1)NC1C2CC3CC(C2)CC1C3 (centres undefined),1,-8,-1,1,1,54*
Cc1noc(NS(=O)(=O)c2ccc(NC(=O)CCN3C(=O)c4ccccc4C3=O)cc2)c1C,-7,-3,-1,14*,-4,2
Cc1cccc(NC(=O)c2cc(-c3cc(C)ccc3O)n[nH]2)c1,-7,-72,1,30*,-5,-3
O=C1CC(c2cccc([N+](=O)[O-])c2)c2cc3c(cc2N1)CCC3 (centres undefined),10,31,4,-2,41,-4
COc1cc(C(=O)NCC(=O)OCC(=O)Nc2nnc(-c3ccccc3)o2)cc(OC)c1OC,/,-8,1,2,-11,0
CC1(C)C2CC[C@]3(C)C(CC=C4[C@@H]5C[C@@](C)(CO)[C@@H](O)C[C@]5(C(=O)O)CC[C@]43C)[C@@]2(C)CC[C@@H]1O (some centres undefined),-4,-6,-1,0,-13,5
CCCCOC(=O)c1ccc(NC(=S)N2CCN(c3ncc4c(=O)c(C(=O)O)cn(CC)c4n3)CC2)cc1,3,6,12,1,21,92*
CC(C)c1cc(NCCOCCO)n2c(nc3ccccc32)c1C#N,3,20,1,0,-4,7
COCCn1c(-c2ccc(NC(C)=O)cc2)nc2c1c(=O)[nH]c(=O)n2CC(C)C,-5,5,1,-1,14,-3
Cc1cc(C)c(S(=O)(=O)c2cccc(C(F)(F)F)c2)c(=O)[nH]1,-11,-17,-1,-2,0,-2
CCOc1ccc(OCCn2c(=S)[nH]c3c(N)ncnc32)cc1,-10,7,0,3,-62,-5
O=C(Nc1cnn(C23CC4CC(CC(C4)C2)C3)c1)c1cc(-c2ccccc2)on1,14,-13,11,-3,81*,14
O=C(O)c1ccc(-n2cccc2/C=C2/SC(=O)N(CC(=O)N3CCCC3)C2=O)cc1,0,6,0,-2,-1,5
O=c1[nH]c(NNC(=S)NCc2ccccc2)nc2c1C1(CCCCC1)Cc1ccccc1-2,-6,-2,43,26*,106*,101*
Cc1ccc(S(=O)(=O)/N=C2/NC(=O)/C(=C/c3cc([N+](=O)[O-])ccc3O)S2)cc1,0,0,-1,28*,/,-5
SMILES,Beta apoptosis,Mdm2-MdmX inh,MPTP block,GRIN3A LBD mod,CSC inhib,SKKanGAS inh
CNCC(O)COc1cccc(OC)c1 (centres undefined),-7,1,6,0,-5,-2
Cc1ccc(S(=O)(=O)/N=C2\C=C(Nc3cccc(C(=O)O)c3)C(=O)c3ccccc32)c(C)c1,95*,37,10,3,65,69*
N/C(=N\N=C\c1cccs1)SC1CC(=O)N(c2ccc(Br)cc2)C1=O (centres undefined),/,30,2,5,16,-2
O=C(CN1C(=O)S/C(=C\C=C\c2ccccc2)C1=O)Nc1ccccc1C(=O)O,1,8,4,0,22,70*
CCOC(=O)/C(C#N)=C/c1ccc(OC(=O)c2ccco2)c(OCC)c1,0,-17,2,10*,-5,2
CCCn1c(C(CO)Nc2nc(-c3cccc(Br)c3)cs2)nc2ccccc21 (centres undefined),-7,-33,0,-1,11,96*
Cc1cc(C)n(C(C)CC(=O)Nc2ccc3c(c2)OCCO3)n1 (centres undefined),/,26,-1,3,8,-9
O=C(OC[C@H]1O[C@@H](OC(=O)c2cc(O)c(O)c(OC(=O)c3cc(O)c(O)c(O)c3)c2)[C@H](OC(=O)c2cc(O)c(O)c(OC(=O)c3cc(O)c(O)c(O)c3)c2)[C@@H](OC(=O)c2cc(O)c(O)c(OC(=O)c3cc(O)c(O)c(O)c3)c2)[C@@H]1OC(=O)c1cc(O)c(O)c(OC(=O)c2cc(O)c(O)c(O)c2)c1)c1cc(O)c(O)c(OC(=O)c2cc(O)c(O)c(O)c2)c1,12,/,/,/,90*,/
CC(C)C(c1nnnn1Cc1ccc2c(c1)OCO2)N1CCN(c2ccccc2)CC1 (centres undefined),2,11,0,13*,21,0
Cc1ccc2[nH]c(=O)c3cc(C(=O)NC(C)C)sc3c2c1,6,14,3,/,4,0
CCCCNc1nc(Nc2ccc(C)c(Cl)c2)c2cnn(C)c2n1,41,3,0,15*,82*,-1
CSCCC(NC(=O)c1ccccc1Cl)C(=O)NCC(c1ccc(F)cc1)N1CCOCC1 (centres undefined),/,/,-1,1,/,/
Cc1c(/C=N\NC(=O)c2ccc([N+](=O)[O-])cc2)cnn1C,-7,6,-1,-4,-9,-8
CSc1nnc2c3cc(F)ccc3n(Cc3ccccc3)c2n1,2,27,3,39*,/,3
COc1ccc(CCNC(=O)c2ccc3c(c2)OCCO3)cc1,-3,-64,-2,0,-1,9
CC(C)Nc1nc(NC(C)C)nc(SCCOC(=O)Nc2ccc(Cl)cc2Cl)n1,7,30,3,9,90*,34
CCOc1ccccc1NC(=O)COC(=O)/C=C/c1cccs1,-9,-5,-1,-1,-1,/
Clc1ccc(-c2csc(Nc3ccccc3)[n+]2Cc2ccco2)c(Cl)c1,/,/,5,1,/,79*
CCCCC(=O)NC(=S)NNC(=O)c1ccc(OC)cc1,22,27,-3,-1,15,86*
O=C(Nc1ccccc1C(=O)O)c1cccc(C(=O)Nc2ccccc2C(=O)O)c1,-2,0,0,10*,-21,9
Cc1ccc(-n2c(COc3c(C)cccc3C)nnc2SCC(=O)Nc2nccs2)cc1,-3,-27,-2,2,-3,1
